Data on 9 compounds can be found in PubChem BioAssay.

Activity calls are given as the source filed them. Unless noted, the rule behind the calls is not given here.

Assay [1] can be described thus: compound effects on lung adenocarcinoma cell viability – A549, calcein-AM fluorescence, 48 h, basal, profiling panel (AID 1162). Note: test concentration not given here. As to conditions: higher = more signal.
Assay [2] in a line: compound effects on differentiated 3T3-L1 adipocyte viability – cell-based, 3T3-L1 adipocytes, calcein-AM fluorescence, 48 h, basal, profiling panel (AID 1163). Note: test concentration not given here. As to conditions: 3T3-L1 adipocytes viability, higher = more signal.
The nature of assay [3]: compound effects on hepatocellular carcinoma cell viability – HepG2, calcein-AM fluorescence, 48 h, basal, profiling panel (AID 1164). Note: test concentration not given here. As to conditions: higher = more signal.
The nature of assay [4]: compound effects on multiple myeloma cell viability – MM1S, calcein-AM fluorescence, 48 h, basal, profiling panel (AID 1165). Note: test concentration not given here. As to conditions: higher = more signal.
Assay [5] can be described thus: calcein-AM signal in unstimulated myeloma cells – cell-based, calcein-AM fluorescence, 48 h, PK04 Diversity Set, profiling panel (AID 1166).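 Note: cells grown under basal conditions without added stimulus; test concentration not given here.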 As to conditions: RPMI8226 myeloma viability, higher = more signal.
Assay [6] in a line: JC-1 mitochondrial signal, unstimulated HepG2 cells – cell-based, JC-1 fluorescence, 24 h, 100 nL compound, profiling panel (AID 1167). Note: test concentration not given here. As to conditions: HepG2 mitochondrial potential, higher = more signal.
Assay [7] is described as follows: JC-1 mitochondrial signal, unstimulated adipocytes – cell-based, JC-1 fluorescence, 3T3-L1 adipocytes, 24 h, 100 nL compound, profiling panel (AID 1168). Note: test concentration not given here. As to conditions: JC-1 mitochondrial fluorescence, higher = more signal, called active from +8 up or from −8 down.
Assay [8] can be described thus: JC-1 mitochondrial signal, unstimulated myeloma cells – cell-based, JC-1 fluorescence, RPMI8226, 24 h, 100 nL compound, profiling panel (AID 1169). Note: test concentration not given here. As to conditions: JC-1 mitochondrial potential fluorescence, higher = more signal.
Assay [9] can be described thus: JC-1 mitochondrial signal, unstimulated MM1S myeloma – cell-based, JC-1 fluorescence, 24 h, 100 nL compound, profiling panel (AID 1170). Note: test concentration not given here. As to conditions: MM1S mitochondrial potential, higher = more signal.
Assay [10] can be described thus: resazurin metabolic signal in A549 cells – cell-based, resazurin fluorescence, 24 h, PK04 Diversity Set, profiling panel (AID 1171). Note: test concentration not given here. As to conditions: A549 viability, higher = more signal, called active from +8 up or from −8 down.
Assay [11] is described as follows: resazurin metabolic signal in HepG2 cells – cell-based, resazurin fluorescence, 24 h, PK04 Diversity Set, profiling panel (AID 1172). Note: test concentration not given here. As to conditions: HepG2 viability, higher = more signal. (In general: Resazurin is reduced to fluorescent resorufin, in cell work by metabolically active cells.)
Assay [12] is described as follows: budding yeast growth changes without added modifier – OD600, strain BY4716, 24 h, basal condition, primary screen (AID 1173). As to conditions: S. cerevisiae BY4716 growth, OD600, 24 h; higher = more signal, called active from +8 up or from −8 down.
Assay [13] is described as follows: viability profiling in MM1S myeloma cells – cell-based, resazurin fluorescence, basal, 24 h, PK04 Diversity Set, profiling panel (AID 1174). Note: test concentration not given here. As to conditions: higher = more signal, called active from +8 up or from −8 down.
The target in assay [14] is Dihydroorotate dehydrogenase (quinone), mitochondrial (Plasmodium falciparum (isolate 3D7)) (UniProt Q08210). In words: inhibition of P. falciparum DHODH – biochemical, C-terminal His tag, absorbance 600 nm, primary screen (AID 1175).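 Note: recombinant parasite enzyme with a five histidine tag at its C terminus; test concentration not given here.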 As to conditions: PfDHODH enzyme, DCIP absorbance 600 nm; higher = more signal, called active from +8 up or from −8 down.
Sequence of Dihydroorotate dehydrogenase (quinone), mitochondrial (Plasmodium falciparum (isolate 3D7)) (Q08210 whole entry, looked up): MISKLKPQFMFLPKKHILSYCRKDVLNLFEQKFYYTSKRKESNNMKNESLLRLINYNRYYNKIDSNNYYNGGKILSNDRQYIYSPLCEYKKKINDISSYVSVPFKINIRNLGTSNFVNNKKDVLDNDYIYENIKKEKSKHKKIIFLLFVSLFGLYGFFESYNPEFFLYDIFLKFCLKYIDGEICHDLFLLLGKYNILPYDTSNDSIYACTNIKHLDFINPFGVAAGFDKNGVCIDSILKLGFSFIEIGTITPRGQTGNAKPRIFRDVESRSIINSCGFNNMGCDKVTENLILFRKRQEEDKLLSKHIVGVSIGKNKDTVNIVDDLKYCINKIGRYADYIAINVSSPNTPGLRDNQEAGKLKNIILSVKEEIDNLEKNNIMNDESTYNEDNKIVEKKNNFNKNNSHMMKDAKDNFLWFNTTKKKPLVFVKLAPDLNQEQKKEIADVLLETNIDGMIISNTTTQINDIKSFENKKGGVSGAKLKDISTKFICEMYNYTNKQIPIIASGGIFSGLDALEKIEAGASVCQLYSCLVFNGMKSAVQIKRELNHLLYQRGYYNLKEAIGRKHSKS
The nature of assay [15]: inhibition of PAO1 biofilm formation – strain PAO1, LB-PBS medium, absorbance 600 nm, primary screen (AID 1176). Note: test concentration not given here. As to conditions: P. aeruginosa PAO1 growth/biofilm, A600, 12 h; higher = more signal.
The nature of assay [16]: growth modulation of vineyard yeast isolate – strain RM11-1a, OD600, basal, 24 h, primary screen (AID 1177).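 Note: cultures grown under basal conditions with no added stressor; test concentration not given here.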 As to conditions: S. cerevisiae RM11-1a growth, OD600, 24 h; higher = more signal, called active from +8 up or from −8 down.
Assay [17] is described as follows: growth of efflux-deficient E. coli DRC39 – strain DRC39, OD650, 24 h, E. coli filamentation inducers, primary screen (AID 1178).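 Note: growth measured as culture turbidity by optical density at 650 nm; test concentration not given here.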 As to conditions: E. coli DRC39 acrAB, higher = more signal, called active from +8 up or from −8 down.
Assay [18] is described as follows: growth of efflux-deficient E. coli DRC39 – strain DRC39, OD650, 48 h, E. coli filamentation inducers, primary screen (AID 1179).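 Note: screen aims at cell division blockers that make cells filament.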 As to conditions: E. coli DRC39 delta-acrAB growth, higher = more signal, called active from +8 up or from −8 down.
Assay [19] in a line: viability profiling in RPMI8226 myeloma cells – cell-based, resazurin fluorescence, basal, 24 h, PK04 Diversity Set, profiling panel (AID 1180).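 Note: RPMI8826 multiple myeloma cell line at 5000 cells per well; test concentration not given here.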 As to conditions: higher = more signal.
The target in assay [20] is E3 ubiquitin-protein ligase XIAP (Homo sapiens) (UniProt P98170). The assay is described as follows: small molecules binding XIAP protein – biophysical, small-molecule microarray, fluorescence 635 nm, primary screen (AID 1181).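 Note: score merges 667 nm emission and signal to noise over triplicate slides.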 As to conditions: higher = more signal.
Sequence of E3 ubiquitin-protein ligase XIAP (Homo sapiens) (P98170 whole entry, looked up): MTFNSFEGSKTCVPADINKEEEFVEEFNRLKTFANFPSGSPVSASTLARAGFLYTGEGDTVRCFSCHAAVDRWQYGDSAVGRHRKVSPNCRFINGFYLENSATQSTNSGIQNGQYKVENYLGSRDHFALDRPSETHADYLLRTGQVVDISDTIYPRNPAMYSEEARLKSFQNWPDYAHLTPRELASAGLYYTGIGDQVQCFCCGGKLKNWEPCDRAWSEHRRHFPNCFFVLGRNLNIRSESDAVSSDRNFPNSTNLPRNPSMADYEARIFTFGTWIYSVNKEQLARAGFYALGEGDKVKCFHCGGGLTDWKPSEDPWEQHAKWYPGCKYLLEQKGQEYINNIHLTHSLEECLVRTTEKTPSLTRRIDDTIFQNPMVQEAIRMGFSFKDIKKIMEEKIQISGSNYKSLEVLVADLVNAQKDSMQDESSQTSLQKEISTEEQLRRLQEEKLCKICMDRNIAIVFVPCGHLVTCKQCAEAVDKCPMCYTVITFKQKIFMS

As to `CC(C)CNC(=O)[C@@H]1c2ccccc2C(=O)N(CC23CC4CC(CC(C4)C2)C3)[C@H]1c1ccc(CO)cc1`, the z-score is 0.226 in assay [1]; 0.918 in [2]; 0.537 in [3]; 0.107 in assay [4]; -0.35 in assay [5]; 1.38 in assay [6]. The z-score in [7] was 1.64 (inactive); in [8] it was -0.217; in assay [9] it was -0.0634; in assay [10], 0.915 (inactive); in assay [11], 0.82; in assay [12] it was -1.17 (inactive). For the same compound, the z-score in assay [13] is 1.93 (inactive); in assay [15] it was -0.397 (inactive); in [16] it was -0.0966 (inactive); in assay [17], 0.256 (inactive); in assay [18], 0.339 (inactive); in assay [19], 0.281. Further, the results for the composite z-score in assay [14] and in [20] were -0.42 (inactive) and -0.13, respectively.

`C=CCNC(=O)[C@@H]1[C@H]2C(=O)O[C@H](c3ccccc3)[C@H](c3ccccc3)N2[C@H](c2ccccc2OCCO)[C@@]12C(=O)N(C(=O)OCCOC)c1ccc(C#CCCO)cc12`: the z-score was 0.614 in assay [1]; 0.393 in assay [2]; 1.53 in [3]; -0.02 in [4]; -0.615 in [5]; -0.332 in assay [6]. For the same compound, the z-score in assay [7] is 0.507 (inactive); in [8], -0.868; in assay [9], -1.46; in assay [10] it was -0.0256 (inactive); in assay [11], -0.301; in assay [12], 0.858 (inactive). For the same compound, the z-score was -1.02 (inactive) in [13]; 1.32 (inactive) in assay [15]; 2.15 (inactive) in assay [16]; 0.251 (inactive) in assay [17]; 0.569 (inactive) in [18]; -1.56 in assay [19]. Besides, the figures for the composite z-score in [14] and in assay [20] were -0.202 (inactive) and -0.0347, respectively.

Take `N[C@@H](Cc1ccccc1)Cn1cc(C2(O)CCCCC2)nn1`: the z-score in [1] is -0.359; in assay [2], -0.169; in [3] it was 0.0224; in [4] it was -0.991; in [5] it was -0.775; in assay [6], -0.739. In addition, the z-score in assay [7] is -0.375 (inactive); in [8], -0.622; in assay [9] it was -0.313; in assay [10], -0.279 (inactive); in assay [11], -0.384; in assay [12] it was -0.125 (inactive). In addition, the z-score in assay [13] was -0.156 (inactive); in [15], 0.0672 (inactive); in [16], -0.507 (inactive); in assay [17], -0.0019 (inactive); in assay [18], -0.607 (inactive); in [19], -0.785. Besides, the composite z-score was -0.0324 (inactive) in assay [14] and -0.0767 in [20].

For `CN1C(=O)[C@]2(CCC(=O)OC(C)(C)C)N=C(c3ccc(OCCCO)cc3)O[C@@H]2c2ccccc21`, the z-score in [1] is -0.024; in assay [2], 0.834; in [3], -0.54; in assay [4] it was -0.964; in assay [5] it was -3.26; in assay [6] it was 1.29. The z-score in assay [7] is 1.41 (inactive); in [8], -0.931; in assay [9], 0.129; in assay [10] it was -0.877 (inactive); in assay [11], 0.476; in assay [12], 0.997 (inactive). Further, the z-score in [13] was -1.67 (inactive); in assay [15], -0.441 (inactive); in [16] it was 1.09 (inactive); in assay [17], 1.01 (inactive); in assay [18], 0.679 (inactive); in assay [19] it was -1.56. Also, the composite z-score in [14] was 0.42 (inactive); in [20] it was 0.312.

As to `COc1ccc(CCNC(=O)[C@@]2(Sc3ccc(C)cc3)CC(=O)N(Cc3cc(C(F)(F)F)cc(C(F)(F)F)c3)[C@@H]2c2ccc(CO)cc2)cc1`, the z-score is -0.147 in assay [1]; 0.7 in assay [2]; -0.29 in [3]; -0.305 in assay [4]; -0.24 in [5]; 0.016 in assay [6]. Besides, the z-score in assay [7] is -0.563 (inactive); in assay [8], 1.15; in assay [9] it was -0.145; in assay [10], 0.423 (inactive); in assay [11] it was -0.392; in assay [12], -1.01 (inactive). Further, the z-score in assay [13] was -0.378 (inactive); in [15], 0.112 (inactive); in assay [16] it was -0.83 (inactive); in assay [17], 0.0664 (inactive); in assay [18], -0.331 (inactive); in assay [19], -0.395. The composite z-score was -0.61 (inactive) in assay [14] and 0.536 in assay [20].

Take `CC(C)[Si](C#CCCCC#N)(O[C@H](c1ccccc1)c1cn([C@H](C)c2ccccc2)nn1)C(C)C`: the z-score in [1] is -1.38; in [2] it was -0.348; in [3] it was 0.571; in assay [4], -0.057; in assay [5] it was -2.68; in [6] it was 6.54. The z-score in assay [7] was -0.289 (inactive); in assay [8], 0.0785; in assay [9], -0.733; in [10], 1.07 (inactive); in [11] it was 0.592; in assay [12], -1.06 (inactive). The z-score is 0.181 (inactive) in assay [13]; 0.559 (inactive) in assay [15]; -0.802 (inactive) in assay [16]; -0.708 (inactive) in assay [17]; -0.482 (inactive) in [18]; 0.409 in assay [19]. In addition, the results for the composite z-score in assay [14] and in [20] were 0.31 (inactive) and 0.172, respectively.

Regarding `CCCC=C(CCC)[C@@H](NC(=O)c1ccco1)c1ccc(C(=O)OC)cc1`, the z-score was -4.29 in assay [1]; -1.72 in assay [2]; -5.68 in assay [3]; -3.26 in [4]; -4.76 in [5]; -4.88 in [6]. Also, the z-score in assay [7] was -0.458 (inactive); in assay [8] it was -0.736; in [9] it was -2.86; in assay [10], 6.91 (inactive); in assay [11] it was 3.5; in assay [12], 1.39 (inactive). For the same compound, the z-score was 1.12 (inactive) in assay [13]; -0.387 (inactive) in [15]; 1.67 (inactive) in assay [16]; -0.422 (inactive) in assay [17]; -0.245 (inactive) in assay [18]; -2.8 in assay [19]. For the same compound, the composite z-score in [14] was -0.0216 (inactive); in [20] it was 0.251.

Take `CC1CC/C=C\[C@H]2OC34C=CCN(CCN5CCOCC5)C(=O)[C@H]3N(CCCCCCO)C(=O)[C@@H]4C2C(=O)O1` (stereo not given in full): the z-score in assay [1] is 0.919; in assay [2], 0.24; in assay [3], 1.1; in assay [4], 1.42; in assay [5] it was -0.575; in assay [6], 0.37. Also, the z-score was -0.44 (inactive) in assay [7]; -0.0357 in assay [8]; 0.606 in [9]; -0.116 (inactive) in [10]; -0.655 in [11]; -0.195 (inactive) in assay [12]. The z-score is -0.513 (inactive) in assay [13]; -0.717 (inactive) in [15]; 0.615 (inactive) in [16]; 0.125 (inactive) in assay [17]; 0.602 (inactive) in assay [18]; 0.761 in assay [19]. Besides, the composite z-score in assay [14] is 0.85 (inactive); in assay [20], 0.288.

On to `CCCCNC(=O)c1ccc(C#C[Si](C)(C)C)c(OC(C)=O)c1`, for which the z-score in assay [1] is -0.507; in [2], 0.477; in assay [3] it was -0.484; in assay [4], 0.131; in assay [5], -1.13; in assay [6] it was -1.12. The z-score in assay [7] is -0.538 (inactive); in [8], -0.215; in [9], -0.601; in assay [10], -0.389 (inactive); in assay [11], -0.0319; in assay [12] it was -1.09 (inactive). In addition, the z-score in [13] is -0.757 (inactive); in [15], -1.44 (inactive); in [16] it was 0.846 (inactive); in assay [17], 1.17 (inactive); in assay [18], -0.925 (inactive); in [19] it was 0.0873. Besides, the composite z-score was -1.4 (inactive) in [14] and -0.326 in assay [20].
